B2AR ag = beta2AR agonists driving receptor internalization, primary screen, cell-based, FAP fluorogen, flow cytometry | Am2.2-beta2AR cells | response, % (no concentration beside the values) | 0.43% of 340,000 active | Beta-2 adrenergic receptor (Homo sapiens), P07550 | AID 504454, 2011;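 active = response above a set limit, near 3 SD of response in nonfluorescent compounds, cut at about 42% in these data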
Target sequence (P07550 whole entry, looked up): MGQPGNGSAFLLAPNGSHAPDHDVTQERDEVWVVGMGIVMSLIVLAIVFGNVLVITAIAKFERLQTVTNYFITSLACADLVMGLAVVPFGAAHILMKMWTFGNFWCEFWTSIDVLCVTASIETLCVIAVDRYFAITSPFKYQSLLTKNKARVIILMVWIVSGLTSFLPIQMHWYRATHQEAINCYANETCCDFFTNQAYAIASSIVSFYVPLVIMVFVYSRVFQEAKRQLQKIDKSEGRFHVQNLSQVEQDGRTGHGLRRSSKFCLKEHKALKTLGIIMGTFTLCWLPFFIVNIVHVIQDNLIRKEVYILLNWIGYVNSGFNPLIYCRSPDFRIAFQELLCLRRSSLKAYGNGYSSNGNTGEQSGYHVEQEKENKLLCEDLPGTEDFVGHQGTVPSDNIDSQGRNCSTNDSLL
Granule exo inh = LAMP-1 surface exposure blockers, TALL-104 cells – cell-based, flow cytometry, MLPCN library, primary screen; TALL-104 LAMP-1 surface exposure; cells stimulated with thapsigargin and PMA; inhibition, % at 10 µM; AID 651702, 2012; 0.66% of 360,000 active;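 active = inhibition above about 55%, limit read from the data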
ABHD5 PLIN5 PPI = ABHD5-PLIN5 interaction inhibitors, primary screen, cell lysate, split luciferase complementation, luminescence; Perilipin-5 (Homo sapiens) + 1-acylglycerol-3-phosphate O-acyltransferase ABHD5 (Homo …; Split G. princeps luciferase complementation, 4 h; inhibition, % at 4 µM; 0.78% of 360,000 active; AID 602281, 2012;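 active = inhibition above the mean inhibition across every tested compound plus 3 SD, cut at about 22% in these data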
NTR1 ag = agonists of human NTR1, primary screen, imaging, U2OS cells, beta-arrestin-GFP, high content | activation, % at 20 µM | NTR1-U2OS beta-arrestin-GFP spot imaging, agonist mode | 0.17% of 330,000 active | Neurotensin receptor type 1 (Homo sapiens), P30989;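 active = activation at or above 40% of the spot to cytoplasm intensity ratio, with at least 20 cells analyzed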
HTR2A ag = mouse Htr2a agonists via beta-arrestin recruitment, primary screen, cell-based, luminescence; 5-hydroxytryptamine receptor 2A (Mus musculus), P35363; CHO-K1 mHTR2A beta-arrestin complementation; percent of 30 µM serotonin response; activation, % at 7.6 µM; 0.66% of 360,000 active; AID 624169, 2012;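 active = activation above a run cutoff, the mean activation of all tested compounds plus 3 SD, cut at about 14% in these data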
ABHD5 PLIN5 conf = ABHD5-PLIN5 interaction inhibitors, confirmation, biochemical, luminescence; inhibition, % at 4 µM; AID 651612, 2012; shares compounds with ABHD5 PLIN5 PPI; 67% of 2,200 active; in the data active = inhibition above about 23%
HNF4 split-luc = HNF4 dimerization inhibitors, counter-screen for ABHD5-PLIN5 interaction inhibitor project, biochemical, split-luciferase complementation, luminescence. 77% of 2,200 active. inhibition, % at 4 µM. shares compounds with ABHD5 PLIN5 PPI. AID 651674, 2012;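 active = mean inhibition across replicate wells exceeding the computed hit threshold, cut at about 13% in these data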;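 also: light from luciferase halves that rejoin when HNF4 fusion proteins dimerize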
Numbers stand for hits; 0 = inactive; - = not tested or not shown. Only some compounds are listed: those with a hit (about 2.3% of all), similar ones and a draw of the others.

SMILES	B2AR ag	Granule exo inh	ABHD5 PLIN5 PPI	NTR1 ag	HTR2A ag	ABHD5 PLIN5 conf	HNF4 split-luc
Cc1cccc(OCC(=O)N(Cc2ccccc2)c2c(N)n(Cc3ccccc3)c(=O)[nH]c2=O)c1	0	0	0	0	0	-	-
O=C(NC(=S)Nc1cccc(Cl)c1N1CCCCC1)c1cccs1	0	0	0	0	0	-	-
CC1(C)CC=CC(COC(=O)c2ccccc2C(=O)O)C1 (configuration not stated)	0	0	0	-	0	-	-
CCC1(C)Cc2ccccc2-c2nc(NCCCO)[nH]c(=O)c21 (configuration not stated)	0	0	0	0	0	-	-
Fc1ccccc1C1CC(c2ccco2)=Nc2ccccc2S1 (configuration not stated)	0	0	43.2	0	0	0	91.5
Cn1c(N)c(C(=O)COC(=O)Cc2ccc(Cl)cc2)c(=O)n(C)c1=O	0	0	0	0	0	-	-
O=[N+]([O-])c1ccc2[nH]c(=S)sc2c1	0	0	0	-	0	-	-
CC1CC(C)CN(C(=O)CN2C(=O)NC(c3ccccc3)(c3ccccc3)C2=O)C1 (configuration not stated)	0	0	34	0	0	0	0
O=C/C(=C\Nc1ccccn1)c1nc2ccccc2o1	0	0	24	0	0	0	27
O=C(O)C(Cc1ccccc1)N1C(=O)C=CC1=O (configuration not stated)	-	0	75	-	0	67	107
COc1ccc(CC(=O)Nc2nc3ccccc3[nH]2)cc1	0	0	0	0	0	-	-
Cc1ccc(CNC(=O)CCc2nnc(Cc3ccc(-c4ccccc4)cc3)o2)o1	0	0	28.1	0	0	0	0
NC(=O)COc1ccc(NC(=O)CC23CC4CC(CC(C4)C2)C3)cc1	0	0	0	0	0	-	-
CC(=O)N(C1CC(C)C(C#N)(C#N)C1(C#N)C#N)N(C)C (configuration not stated)	0	0	24	0	0	52	95
O=C(CCNC(=O)c1ccc([N+](=O)[O-])cc1)NNC(=O)c1ccccc1F	0	0	0	0	0	-	-
CCc1ccc2[nH]c(=O)c(CN(Cc3ccccc3OC)Cc3nnnn3Cc3ccco3)cc2c1	0	0	32.0	0	0	0	0
O=C(CSc1nnc(-c2cnccn2)n1Cc1ccco1)c1ccc2ccccc2c1	0	0	37	0	0	0	27
COC(=O)C1=C(C)N(Cc2ccccc2)C(=NCC(C)C)N[C@H]1c1cccc(C(F)(F)F)c1	0	0	24	0	0	0	0
C=CC[C@]12CC=CC(=O)[C@@]1(O)O[C@H](c1ccc(OC)c(OC)c1)[C@H]2C	0	0	27.0	0	0	50.0	35.9
C#CCOCCOCCOCCNc1nc(N2CCN(C(=O)CCCCCCCCCCNC(=O)Cn3cc(CCCCCN)nn3)CC2)nc(N2CCN(C(=O)CCCCCCCCCCNC(=O)[C@@H](CCC(=O)O)n3cc(CCCCCN)nn3)CC2)n1	0	0	0	0	0	-	-
C=CCn1c(SCC(=O)NCC2CCCO2)nc2scc(-c3ccccc3)c2c1=O (configuration not stated)	0	0	0	0	0	-	-
COc1ccc2cc(C3=CCCCC3)ncc2c1	0	0	0	0	0	-	-
CC(C)(C)c1ccc(-n2ncc3c2CCCC3NC(=O)CCCn2cncn2)cc1 (configuration not stated)	0	0	0	0	0	-	-
COc1ccc(OCc2nnc(SCC(=O)Nc3ccccc3Cl)o2)cc1	0	0	0	0	0	-	-
Cc1ccc(S(=O)(=O)NCCC(=O)N2CCC(C)CC2)cc1	0	0	0	0	0	-	-
SMILES	B2AR ag	Granule exo inh	ABHD5 PLIN5 PPI	NTR1 ag	HTR2A ag	ABHD5 PLIN5 conf	HNF4 split-luc
CCOC(=O)C1(CCOc2ccccc2)CCN(Cc2cccc(OCCO)c2)CC1	0	0	0	0	0	-	-
CCOC(=O)c1cnc(-n2nc(C)cc2C)nc1Nc1ccc(C)cc1	0	0	0	-	0	-	-
COc1nccnc1NS(=O)(=O)c1ccc(N)cc1	0	0	0	0	0	-	-
Cn1cc(C(=O)N/N=C/C(Br)=C\c2ccccc2)ccc1=O	0	0	26	0	0	0	26
COC(=O)c1cc(=O)n(Cc2ccco2)c(=Nc2ccc(F)cc2)s1	0	0	31	0	0	65	44
COc1ccc(OCC(=O)Nc2ccc(S(=O)(=O)N3CCCCCC3)cc2)cc1	0	0	0	0	0	-	-
Cc1cc(=O)c2ccc(C(F)(F)F)cc2[nH]1	0	0	0	0	0	-	-
CCN(CC)CCN(CC(=O)Nc1c(C)cc(C)cc1C)C(=O)c1ccccc1	0	0	24	0	0	33	0
Nc1ccccc1SSc1ccccc1N	0	0	60.2	0	0	88.4	104.2
COc1ccc(NC(=O)C(c2ccc(C#N)cc2)n2c(=O)c(-c3ccco3)nc3ccccc32)cc1 (configuration not stated)	-	0	24	-	0	22	0
Cc1cc(C)c2c(=O)n(CC(=O)Nc3cccc(F)c3)sc2n1	0	0	44	0	0	41	109
CCCc1cc(C(=O)N2CCCC(Nc3ccc(C)c(C)c3)C2)n(C)n1 (configuration not stated)	0	0	0	0	0	-	-
NC(=O)CC(NC(=O)c1ccccc1)c1ccc(N2CCN(c3ccccc3)CC2)c([N+](=O)[O-])c1 (configuration not stated)	0	0	0	0	0	-	-
COC(=O)[C@@]1(Cc2ccc(F)cc2)[C@@H]2[C@@H](CC(=O)[C@H]2CC(=O)C(=O)N(C)C)CN1C(=O)c1ccccc1	0	0	0	0	0	-	-
Cc1ccc(S(=O)(=O)c2c(N)n(CCCN(C)C)c3nc4ccccc4nc23)cc1	0	0	0	0	0	-	-
Cc1cc(-c2nn(-c3ccccc3F)cc2CN2CCN(c3ccncc3)CC2)c(C)s1	0	0	28	0	0	0	0
CCCn1c(=NC(=O)c2c(-c3c(F)cccc3Cl)noc2C)c(C(=O)OCC)cc2c(=O)n3ccccc3nc21	-	-	-	0	-	-	-
CN1CCN(C2=Cc3ccccc3Sc3cc(F)ccc32)CC1	0	0	23	0	0	0	0
C=C1CCC2C(C)(C)[C@H](O)CC[C@@]2(C)[C@@H]1COc1cc(=O)oc2ccccc12 (some centres not stated)	0	0	0	0	0	-	-
C#CC(=O)N(c1ccc(OC)c(OC)c1)C(C(=O)NC1CCCC1)c1cccs1 (configuration not stated)	0	0	0	0	0	-	-
COc1cc2nc(N(CCN(C)C)C(=O)c3ccc4ccccc4c3)sc2cc1OC	0	0	0	0	0	-	-

Source: PubChem (several laboratories)
